The supplement of paper PMC6555819

Key:
Experiment in all cases: PBM binding z-score (relative to random genomic background probes); higher = stronger binding; sequences stand for … in GC…GCGATTGACAGCGTAGAATGAAGG
[1] = test system: PPARg:RXRa DBDmut IVT, anti-RXR (DBD mutation: RXRa K156A/R161A, NR concentration 270 nM, RXRa partner concentration 90 nM)
How it was run: (§1)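 The probes on custom Agilent 4×180K protein-binding microarrays were double-stranded, with 34-nt variable regions bearing direct-repeat seeds, single-nucleotide variants, half-site ablations and random human genomic background sequences. Incubation lasted 1 h with ligand-free nuclear receptor dimers in PBS pH 7.4, 2% milk, 0.02% Triton X-100, 1 mM DTT, 0.2 mg/mL BSA and 0.4 mg/ml salmon testes DNA. Antibodies against each partner (one per run) detected bound dimers, and fluorescence scans were regression-normalized. Binding z-scores take the random background probes as reference.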

[2] = test system: PPARg:RXRa IVT, anti-PPARg (NR concentration 270 nM, RXRa partner concentration 90 nM)
How it was run: as §1

[3] = test system: PPARg DBDmut:RXRa IVT, anti-PPARg (DBD mutation: PPARg1 K132A/R137A, NR concentration 270 nM, RXRa partner concentration 90 nM)
How it was run: as §1

[4] = test system: PPARg DBDmut IVT, anti-PPARg (DBD mutation: PPARg1 K132A/R137A, NR concentration 270 nM)
How it was run: as §1

[5] = test system: PPARg homodimer (NR concentration 180 nM)
How it was run: as §1

[6] = test system: PXR:RXRa (NR concentration 270 nM, RXRa partner concentration 90 nM)
How it was run: as §1

[7] = test system: PXR homodimer (NR concentration 270 nM)
How it was run: as §1

[8] = test system: RARa:RXR (NR concentration 270 nM, RXRa partner concentration 90 nM)
How it was run: as §1

[9] = test system: RARa homodimer (NR concentration 270 nM)
How it was run: as §1

[10] = test system: RARb:RXRa (NR concentration 270 nM, RXRa partner concentration 90 nM)
How it was run: as §1

Row | Sequence | PBM binding z-score [1] | PBM binding z-score [2] | PBM binding z-score [3] | PBM binding z-score [4] | PBM binding z-score [5] | PBM binding z-score [6] | PBM binding z-score [7] | PBM binding z-score [8] | PBM binding z-score [9] | PBM binding z-score [10]
1 | TCGACTAGGTTAGTCGGGGCATTCAGCCAACATA | 2.49 | 2.12 | -0.552 | -0.496 | -0.609 | 0.117 | -0.422 | 0.0483 | -1.11 | 0.662
2 | TGTCAAAGTGCAAAGGTAACGTAAGTATCCACAC | 0.00516 | 2.98 | 0.574 | 0.92 | 1.09 | 1.76 | 0.397 | 2.57 | 0.0756 | 2.38
3 | CCTAGTTGGTCAAGGTTACACACGCTATAGGTAC | 1.65 | 2.24 | 1.11 | 1.66 | 2.04 | 1.19 | 1.09 | 1.6 | 1.63 | 1.99
4 | ACTGACGGGTCAACGAGGTTATAGCACGCGTATA | 0.94 | 2.54 | 0.338 | 0.241 | 1.88 | 4.39 | 2.3 | 4.36 | 0.626 | 3.87
5 | TAGCCTAGGTCCTGGGCCAGTATACCACGCGAAC | -1.56 | -0.0166 | -0.0149 | -1.32 | -1.29 | -0.91 | -0.893 | -0.567 | -1.37 | -0.156
6 | CTTCAAAGTTCAAGGTAACGTAACAGAAAGCAGC | 0.401 | 1.36 | 0.994 | 1 | 2.93 | 4.18 | 2.67 | 3.32 | 1.72 | 5.1
7 | CGTCCAAAGTCAATGCTAGGTCAGTGAAAGCATT | 0.0357 | 0.544 | -0.669 | -0.616 | 1.04 | 0.434 | -0.027 | 1.07 | 0.396 | 1.68
8 | TATCGGAGGACACGAAAGGTCAGAGCTCGACATC | 0.425 | 2.37 | 0.89 | 0.344 | 2.86 | 4.25 | 0.981 | 4.73 | 1.49 | 4.37
9 | GCGCCTGGGGCAAAGCAGGTTACCATAAGGTTGG | 0.355 | -0.0318 | -1.1 | -1.44 | -0.5 | 0.277 | -0.671 | 0.359 | -0.592 | 1.02
10 | CGTCCAAGGTCAGCAGATCAGTGAAAGCGACGTG | 2.68 | 2.66 | 0.547 | -0.498 | 2.2 | 2.49 | 0.4 | 3.08 | 0.548 | 5.02
11 | TCTCGGAGGACACGCAGGTCAGAGCTTTCCAGAG | 1 | 0.776 | -0.915 | -1.54 | 0.365 | 1.1 | 0.213 | 1.15 | -0.493 | 2.67
12 | CCTGACGGGTCACTGACAGGTTATAGCATTTGGA | 1.12 | 1.82 | 0.147 | -0.292 | 3.03 | 3.08 | -0.179 | 4.01 | 0.536 | 3.69
13 | CCTCGGAGGGCAGAAGGTCAGAGCTGTCCGCTTT | 0.357 | 0.981 | -1.69 | -1.6 | 0.905 | 1.94 | -0.405 | 2.53 | -0.604 | 3.69
14 | ATATGTAGGTTTGCTGGGGTCATTCAGACTAGGC | 3.16 | 3.12 | 1.39 | 1.41 | 1.83 | 5.71 | 7.95 | 4.72 | 1 | 2.53
15 | ACAGACAGGTGATGAAGGTACCTCAGGCTATCAT | -0.0914 | 0.0194 | 0.29 | 0.042 | -0.0635 | -0.279 | 0.235 | 0.00944 | -0.363 | -0.00921
16 | CCGACTGGGGCACGGTTACCATAACGCACAGCCA | 3.83 | 4.42 | -0.407 | -0.566 | 0.044 | -0.353 | -0.44 | -0.139 | -0.261 | 1.06
17 | CCGACTAGGGCAAGGTTACCATAACGCACAGCCA | 4.54 | 4.32 | -0.62 | -0.559 | 1.27 | 0.169 | -0.069 | 0.801 | 0.218 | 1.91
18 | ATCTCTAGGTAACGTTCAGTGAAAGATCGATAGA | 3.29 | 2.87 | 1.78 | 1.73 | 0.504 | 0.0439 | 0.0107 | 0.445 | 0.865 | 0.556
19 | CCTGCTAGGTCATGGTCAGCCAATCTACAGTATG | 4.43 | 3.74 | 0.352 | 0.0677 | 1.85 | 1.21 | -0.386 | 2.49 | 0.141 | 3.9
20 | AGTCAAAGTTCACTACGTAACGTAAGATTCAGCT | 0.373 | 1.98 | 1.52 | 1.04 | 1.69 | 3.72 | 2.5 | 2.71 | 1.15 | 4.47
21 | CCAGACAGGTGATAAGGTAACTCAGCCTCGATTA | 0.812 | 0.261 | 0.0987 | -0.29 | 1.14 | -0.0216 | 0.227 | 0.472 | 0.984 | 0.359
22 | AGAACGAGGGCACGCTGAGTTGATAGCGGAGTAG | 4.05 | 3.75 | 0.375 | 0.0426 | 0.25 | 1.35 | 0.0475 | 0.611 | 0.00108 | 2.42
23 | ATCTCTAGGTAACCAAGTTTAGTGAATGCCGAAC | 3.62 | 2.79 | 0.887 | 1.75 | 0.787 | 0.564 | 0.333 | 0.55 | 1.08 | 0.627
24 | TCATAGAGGTAAATGCTAGGTGAAAGTCCGATCT | 2.05 | 1.32 | -0.394 | -0.601 | 0.164 | 0.0496 | -0.193 | 0.932 | -0.0762 | 0.439
